Measured values taken from PubChem BioAssay (EPA / NIEHS).
“And” between values parts separate entries of the source, which are not always exact repeats. Identical values can stand only once. The source made the active and inactive calls. How the source made its calls: active means hit-call score of the fitted dose curve at least 0.9, where 1 is the maximum; inactive means score below 0.9.

read-out: Basic fibroblast growth factor (bFGF), FGF2 (gene 2247); assay: BSK_MyoF_bFGF: BioMAP Diversity Plus: MyoF Assay for Basic fibroblast growth factor (bFGF) Biomarker Activity (AID 2284246); conditions: primary human lung fibroblasts
Outline: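 Primary human lung fibroblast culture, 24 h compound exposure; ELISA read-out of bFGF. Positive-direction fit vs DMSO baseline. Cytotoxicity: SRB stain (0.1% SRB, 10% TCA fixation, 560 nm) in parallel wells.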

SMILES | outcome | AC50
NCC(F)(F)C(F)(F)C(F)(F)C(F)(F)C(F)(F)C(F)(F)C(F)(F)C(F)(F)F | inactive | 
O=C(O)C(F)(F)C(F)(F)C(F)(F)OC(F)(C(F)(F)F)C(F)(F)F | inactive | 
CNS(=O)(=O)C(F)(F)C(F)(F)C(F)(F)C(F)(F)C(F)(F)C(F)(F)C(F)(F)C(F)(F)F | inactive | 
CC(C)(C)c1cc(CCC(=O)NCCCCCCNC(=O)CCc2cc(C(C)(C)C)c(O)c(C(C)(C)C)c2)cc(C(C)(C)C)c1O | inactive | 
Cc1ccc(S(=O)(=O)C(I)I)cc1 |  | 12.5 µM (active)
Cc1cc(C)c(O)c(C(C)(C)C)c1 |  | 36.8 µM (active)
O=C(O)C(F)(F)C(F)(F)C(F)(F)OC(F)(F)F | inactive | 
CCOC(=O)CC(=O)C(F)(F)C(F)(F)F | inactive | 
CC1=CC2C3C=CC(C3)C2C1C (centres undefined) | inactive | 
CN(C(=O)C(F)(F)C(F)(F)C(F)(F)F)[Si](C)(C)C | inactive | 
O=S(=O)(Cl)C(F)(F)C(F)(F)C(F)(F)C(F)(F)C(F)(F)C(F)(F)C(F)(F)C(F)(F)F | inactive | 
O=C(O)C(F)(F)C(F)(F)C(F)(F)C(F)(F)C(F)(F)C(F)(F)C(F)F | inactive | 

read-out: Collagen IV, COL4A1 (gene 1282); assay: BSK_MyoF_CollagenIV: BioMAP Diversity Plus: MyoF Assay for Collagen IV Biomarker Activity (AID 2284247); conditions: primary human lung fibroblasts
Outline: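 ELISA read-out of Collagen IV in lung fibroblast cultures, 24 h post-dosing; gain of signal relative to DMSO vehicle baseline defines activity.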

SMILES | outcome | AC50
Cc1ccc(O)c(-n2nc3ccccc3n2)c1 | inactive | 
C=CC(=O)OCCC(F)(F)C(F)(F)C(F)(F)C(F)(F)F | inactive | 
OCC(F)(F)C(F)(F)C(F)(F)C(F)(F)C(F)(F)C(F)(F)CO | inactive | 
CCN(CC)c1ccc(N=Nc2ccccc2)cc1 |  | 9.37 µM (active)
NCC(F)(F)C(F)(F)C(F)(F)C(F)(F)C(F)(F)C(F)(F)C(F)(F)C(F)(F)F | inactive | 
O=C=NCc1cccc(CN=C=O)c1 | inactive | 
O=S(=O)(OCC(F)(F)F)C(F)(F)C(F)(F)C(F)(F)C(F)(F)F | inactive | 
O=S(=O)(O)CCC(F)(F)C(F)(F)C(F)(F)C(F)(F)F | inactive | 
O=C(O)C(F)(F)C(F)(F)C(F)(F)OC(F)(C(F)(F)F)C(F)(F)F | inactive | 
O=C(F)C1(F)C(F)(F)C(F)(F)C(F)(F)C(F)(F)C1(F)F | inactive | 
CNS(=O)(=O)C(F)(F)C(F)(F)C(F)(F)C(F)(F)C(F)(F)C(F)(F)C(F)(F)C(F)(F)F |  | 2.71 µM (active) and 3.58 µM (active)
CC(C)(C)c1cc(CCC(=O)NCCCCCCNC(=O)CCc2cc(C(C)(C)C)c(O)c(C(C)(C)C)c2)cc(C(C)(C)C)c1O | inactive | 
CCN(CC)c1ccc(C=O)cc1 | inactive | 
NS(=O)(=O)C(F)(F)C(F)(F)C(F)(F)C(F)(F)C(F)(F)C(F)(F)F |  | 25.5 µM (active) and 20.4 µM (active)
Cc1cnccn1 | inactive | 
Cc1ccc(S(=O)(=O)C(I)I)cc1 |  | 7.25 µM (active)

SMILES | outcome | AC50
Cc1cc(O)c(C(C)(C)C)cc1C(C)(C)C |  | 4.74 µM (active)
Cc1cc(C)c(O)c(C(C)(C)C)c1 |  | 32.4 µM (active)
O=C=Nc1cccc2c(N=C=O)cccc12 | inactive | 
O=C(O)C(F)(F)C(F)(F)C(F)(F)OC(F)(F)F | inactive | 
O=C1c2c(O)ccc(Nc3ccc(CCO)cc3)c2C(=O)c2c([N+](=O)[O-])ccc(O)c21 |  | 34.1 µM (active)
COC(F)(C(F)F)C(F)(F)F (centres undefined) | inactive | 
CCOC(=O)CC(=O)C(F)(F)C(F)(F)F | inactive | 
CC1=CC2C3C=CC(C3)C2C1C (centres undefined) | inactive | 
CN(C(=O)C(F)(F)C(F)(F)C(F)(F)F)[Si](C)(C)C | inactive | 
NC(=O)C(F)(F)C(F)(F)C(F)(F)C(F)F | inactive | 
O=S(=O)(Cl)C(F)(F)C(F)(F)C(F)(F)C(F)(F)C(F)(F)C(F)(F)C(F)(F)C(F)(F)F |  | 41.1 µM (active) and 30.1 µM (active)
O=C(O)C(F)(F)C(F)(F)C(F)(F)C(F)(F)C(F)(F)C(F)(F)C(F)F | inactive | 
O=C(O)CCC(F)(F)C(F)(F)C(F)(F)C(F)(F)C(F)(F)C(F)(F)C(F)(F)F | inactive | 
CCN(CCO)S(=O)(=O)C(F)(F)C(F)(F)C(F)(F)C(F)(F)C(F)(F)C(F)(F)C(F)(F)C(F)(F)F | inactive | 
O=C(O)C(F)(F)C(F)(F)C(F)(F)C(=O)O | inactive | 
CCOC(C=C(C)CCC=C(C)C)OCC | inactive | 
